Source: PubChem BioAssay (several laboratories)
PrP 5UTR inh – inhibition of PrP 5' UTR reporter expression. cell-based PrP 5' UTR mRNA reporter, plate reader. 0.35% of 340,000 active. inhibition, % (concentration not given with the values). AID 488862, 2010; in the data active means inhibition above about 52%; further: 0 = median of the neutral control wells
Mtb FBA inh – Mtb FBA enzyme inhibitors, primary screen, biochemical, fluorescence, strain H37Rv | Fructose-bisphosphate aldolase (Mycobacterium tuberculosis (strain ATCC 25618 / H37Rv)), … | 2.3% of 360,000 active | inhibition, % at 1 µM | AID 588726, 2011 | purified M. tuberculosis FBA, fluorescence read-out;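 further: 0% = vehicle and 100% = reference inhibitor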
Target sequence (P9WQA3 whole entry, looked up): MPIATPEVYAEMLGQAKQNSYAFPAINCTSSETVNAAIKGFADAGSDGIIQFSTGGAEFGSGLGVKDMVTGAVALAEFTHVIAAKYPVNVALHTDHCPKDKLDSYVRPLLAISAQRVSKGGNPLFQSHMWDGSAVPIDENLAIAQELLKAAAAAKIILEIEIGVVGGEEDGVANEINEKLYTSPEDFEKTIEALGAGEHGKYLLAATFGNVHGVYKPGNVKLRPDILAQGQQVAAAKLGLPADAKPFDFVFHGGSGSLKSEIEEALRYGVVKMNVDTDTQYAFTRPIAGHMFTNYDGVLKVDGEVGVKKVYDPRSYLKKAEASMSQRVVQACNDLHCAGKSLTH
BJeLR lethal – MLPCN primary cell-based screen for lethality selective to Ras in HRASV12 cells; BJeLR (HRASV12) viability, CellTiter-Glo ATP luminescence, 48 h; inhibition, % (test concentration not listed); 0.17% of 300,000 active; in the data active means inhibition above about 50%
PfHsp40 rescue – rescue of yeast from PfHsp40 toxicity, primary screen, S. cerevisiae, ATP luminescence; growth rescue, % at 12.5 µM; S. cerevisiae expressing PfHsp40, growth rescue; 0.68% of 340,000 active; in the data active means growth rescue above about 28%, passing the limit was not always enough;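 further: yeast W303a lacking pdr1 and pdr3 grown in galactose medium; growth measured after three days at 30 °C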
GDH-TPI counter-1 – GDH-TPI coupling enzyme inhibitors, primary screen, artefact control for M. tuberculosis FBA inhibitor project, biochemical, absorbance, full deck. GDH-TPI coupled enzyme counterscreen, NADH absorbance. inhibition, % at 4.8 µM. 1.2% of 360,000 active; in the data active means inhibition above about 30%;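 further: 0% = DMSO wells and 100% = wells lacking the enzyme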
PrPC surface inh – inhibitors of human cell surface prion protein PrPC, primary screen, cell-based, TR-FRET. AID 720596, 2013. Major prion protein (Homo sapiens), P04156. TR-FRET read-out. 0.43% of 370,000 active. inhibition, % at 13.8 µM; in the data active means inhibition above about 24%; further: 0% = median of the test wells and 100% = reference compound wells
Mtb FBA confirm – M. tuberculosis aldolase blockers, biochemical, fluorescence, strain H37Rv, confirmation. shares compounds with Mtb FBA inh. purified M. tuberculosis FBA, fluorescence read-out. inhibition, % at 1 µM. 78% of 5,600 active. AID 651616, 2012;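 further: 0% = vehicle wells and 100% = reference inhibitor wells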
GDH-TPI counter-2 – GDH-TPI coupling enzyme inhibitors, artefact control for M. tuberculosis FBA inhibitor project, biochemical, fluorescence, high throughput | 81% of 5,600 active | inhibition, % at 1 µM | shares compounds with Mtb FBA inh | GDH-TPI coupled enzyme counterscreen; in the data active means inhibition above about 10%
GDH-TPI DR – GDH-TPI coupling enzyme inhibitors, dose response, artefact control for M. tuberculosis FBA inhibitor project, biochemical, fluorescence, IC50 | shares compounds with Mtb FBA inh | GDH-TPI coupled enzyme assay, artifact counterscreen | IC50, µM | 79% of 170 active; call rule not given here
Numbers without * were called inactive; u = inconclusive; x = no result given; + = active, no number. A selection: hits, their analogues and other compounds. The true share with any hit is near 4.5%. Unless noted, no stated cut-off is given here; in the data, active means inhibition above about 27%; inactive means the rest.

SMILES | PrP 5UTR inh | Mtb FBA inh | BJeLR lethal | PfHsp40 rescue | GDH-TPI counter-1 | PrPC surface inh | Mtb FBA confirm | GDH-TPI counter-2 | others
COc1ccc2sc(-c3ccc(SC)cc3)c(C#CC(C)(C)O)c2c1 | -28 | 30* | x | u | 39* | -5 | -1 | 0
Cc1[nH]n(-c2ccccc2)c(=O)c1/C=N/NC(=O)c1cccc([N+](=O)[O-])c1 | -18 | 3 | x | u | 7 | 2 | x | x
CCOc1ccc(Oc2c(C)oc3cc(O)ccc3c2=O)cc1 | -43 | 44* | -1 | 0 | 9 | -9 | + | 160*
C=CCNC(=O)C(=O)NCC1CCCN1CC (stereo not given) | -18 | -1 | 6 | 2 | -7 | -4 | x | x
Cc1cccc(Oc2coc3cc(O)ccc3c2=O)c1 | -22 | 37* | 16 | -1 | 10 | 2 | 72* | 63*
CC(C)CC(C(=O)Oc1ccc2c3c(c(=O)oc2c1)CCC3)N1C(=O)c2ccccc2C1=O (stereo not given) | -5 | 31* | -4 | 0 | 4 | -3 | 13 | -3 | GDH-TPI DR=5.6*
COCCn1cc(C(=O)N2CCCC(C)C2)c2c3ccccc3n(C)c2c1=O (stereo not given) | -20 | 45* | -5 | 0 | 15 | -4 | 0 | -5
COc1cc2c(cc1OC)C(C)N(C(=O)c1cc3c(s1)-c1c(C)cccc1OC3)CC2 (stereo not given) | -39 | 31* | -10 | 11 | 12 | -4 | 139* | 97*
Cn1c(/C=N/n2cnnc2)nc2ccccc21 | -28 | 45* | 0 | -2 | 37* | 0 | 14 | -3
Cc1cccn2c(=O)c(C=NCCO)c(NCc3ccco3)nc12 | -7 | 39* | -3 | 0 | 25 | 4 | + | +
COc1ccccc1COC(=O)c1cccc(S(=O)(=O)N(C)Cc2ccccc2)c1 | x | x | x | x | x | -6 | x | x
CCN(C(=O)COc1ccccc1)C1CCCCC1 | -4 | 0 | 21 | -1 | 1 | 2 | x | x
CCOC(=O)CC(=O)CSc1nc(-c2cccnc2)ccc1C#N | -10 | 38* | -5 | -1 | 26 | -11 | + | +
CSc1nc2ncc3c(n2n1)CC1c2ccccc2CCN1C3=O (stereo not given) | -12 | 53* | -9 | 1 | 10 | -1 | 76* | 58*
Cc1ccccc1CS(=O)(=O)Cc1ccc(C(=O)Nc2c(C)cccc2C)o1 | x | x | x | x | x | -5 | x | x
Cc1ccc(C2CCC3(CCC(=O)N3CCOC(=O)Nc3ccc(F)cc3)CC2)cc1 (stereo not given) | x | x | x | x | x | -4 | x | x
Oc1ccccc1C=Nc1cccc2ccccc12 | 1 | 42* | 5 | -1 | -7 | 2 | 15 | -3 | GDH-TPI DR=9.3*
CCOC(=O)C1=C(C)NC2=C(C(=O)CC(C)(C)C2)C1c1cccc(C)n1 (stereo not given) | -19 | 37* | 6 | 0 | -4 | -2 | 174* | 159*
CC(C)CC(=O)Nc1ccc2nn(-c3ccccc3)nc2c1 | -79 | 72* | -5 | 0 | 18 | -4 | 3 | -1
COc1ccc(-c2nnc(NC(=O)c3ccccc3[N+](=O)[O-])s2)c(OC)c1 | -20 | 1 | -19 | 0 | 15 | -6 | x | x
CCc1ccc(/C=N/NC(=O)c2nnn(-c3nonc3N)c2CN2CCOCC2)cc1 | -24 | -1 | -2 | -1 | -5 | -5 | x | x
COc1cccc(CNC2CCC23CCC(C)CC3)c1 (stereo not given) | x | x | x | x | x | -4 | x | x
CCN(CC)C(=O)CC[C@@H]1CC[C@]2(CCCN(Cc3nccs3)C2)O1 | x | x | x | x | x | -10 | x | x
CCCCN(C)CCNC(=O)CN1C(=O)CSc2ccc(S(=O)(=O)N3CCOCC3)cc21 | -4 | -3 | -6 | -1 | -11 | 6 | x | x
Cn1ncn2c(=O)c3c(nc12)-c1ccccc1CC31CCCC1 | -24 | 44* | -12 | -1 | 7 | -7 | + | +
SMILES | PrP 5UTR inh | Mtb FBA inh | BJeLR lethal | PfHsp40 rescue | GDH-TPI counter-1 | PrPC surface inh | Mtb FBA confirm | GDH-TPI counter-2 | others
O=C1CSC(=S)N1N=Cc1c(F)cccc1Cl | x | 0 | x | x | 9 | 1 | x | x
COCCCn1c(C(=O)N2CC(C)OC(C)C2)cc2c(=O)n3cccc(C)c3nc21 (stereo not given) | 6 | 74* | -6 | 1 | 27 | x | + | +
COC(=O)c1cc2c(=O)n3ccccc3nc2n(Cc2cccnc2)c1=N | x | x | -6 | x | x | x | x | x
Cc1ccccc1NC(=O)c1cccc2c1-c1ccccc1C2=O | x | x | x | x | x | -5 | x | x
CC1(C(=O)N(c2ccccc2)C(C(=O)NC2CCCC2)c2ccccn2)CC(=O)N=C2C=CC=CN21 (stereo not given) | -19 | 96* | x | 2 | 14 | -4 | 107* | 81*
COCCn1cc(C(=O)N2CCC3(CC2)OCCO3)c2c3ccccc3n(C)c2c1=O | -19 | 37* | 4 | 0 | 13 | 1 | 144* | 120*
COc1ccc2nc(C)cc(SCC(=O)N/N=C/c3ccco3)c2c1 | -23 | 3 | 1 | 0 | 1 | 3 | x | x
O=C(c1cc(-c2ccncc2)nc2ccccc12)N1CCCC(C(F)(F)F)C1 (stereo not given) | x | 0 | x | x | 7 | 2 | x | x
CC(C)(C)C(=O)OCc1ccc(C2=CC(=O)CC(C)(C)C2=O)cc1 | x | -3 | x | x | -5 | -4 | x | x
CC1=CC2=NC(=O)CC(C)(C(=O)N(CC(=O)NC3CCCC3)Cc3ccccc3)N2C=C1 (stereo not given) | 1 | 69* | -3 | 1 | 8 | -1 | 9 | 4
Cc1cc(-c2ccccc2)c2nncn2n1 | -45 | 45* | 7 | -2 | -3 | -22 | + | +
COC(=O)C[C@H]1CC[C@H]2[C@H](COc3ccc(NC(=O)C4CCOCC4)cc3C(=O)N2C)O1 | x | x | x | x | x | 0 | x | x
CC(=O)c1ccc(Nc2cc(C)nc3c(C)cc(C)cc23)cc1 | 18 | -4 | 13 | 0 | 9 | -4 | x | x
Cc1[nH]c2ccccc2c1/C=N/n1cnnc1 | -10 | 1 | -8 | 1 | 24 | -3 | x | x
Cc1cc(C)n2nc(C(=O)N/N=C/c3ccco3)nc2n1 | -20 | 0 | 1 | 0 | 20 | 5 | x | x
